# Source: PubChem (several laboratories)
# Hits are enriched below; roughly 3.7% of the tested compounds scored in any of these assays.
# Anthrax LF inh2: blocks Bacillus anthracis lethal factor protease; AID 588501; multiplex microsphere protease cleavage assay, LF; inhibition, % at 10 µM; P15917; hit rate 0.12% among 360,000
# Target sequence (P15917 whole entry, looked up): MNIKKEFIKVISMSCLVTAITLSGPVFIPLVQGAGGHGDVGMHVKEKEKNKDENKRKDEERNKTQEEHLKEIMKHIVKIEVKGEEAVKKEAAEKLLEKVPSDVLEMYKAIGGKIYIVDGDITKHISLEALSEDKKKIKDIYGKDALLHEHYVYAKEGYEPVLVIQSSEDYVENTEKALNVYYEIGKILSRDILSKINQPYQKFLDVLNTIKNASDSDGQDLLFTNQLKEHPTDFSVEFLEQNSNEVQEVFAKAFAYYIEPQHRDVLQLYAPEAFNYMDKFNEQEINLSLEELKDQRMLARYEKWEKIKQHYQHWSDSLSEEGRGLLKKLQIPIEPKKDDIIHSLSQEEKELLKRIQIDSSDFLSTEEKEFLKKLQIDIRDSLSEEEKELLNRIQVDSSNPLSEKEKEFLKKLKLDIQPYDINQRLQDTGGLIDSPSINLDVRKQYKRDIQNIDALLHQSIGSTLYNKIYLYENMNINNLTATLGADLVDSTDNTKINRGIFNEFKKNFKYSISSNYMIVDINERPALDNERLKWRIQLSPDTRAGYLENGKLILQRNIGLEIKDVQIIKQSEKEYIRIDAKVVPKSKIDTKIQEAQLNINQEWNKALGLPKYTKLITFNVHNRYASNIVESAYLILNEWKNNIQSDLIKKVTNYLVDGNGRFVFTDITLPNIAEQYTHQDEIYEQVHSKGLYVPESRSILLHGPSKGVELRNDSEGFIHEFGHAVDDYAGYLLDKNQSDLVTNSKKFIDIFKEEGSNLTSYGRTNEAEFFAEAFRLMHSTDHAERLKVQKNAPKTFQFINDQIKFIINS
# BoNT F protease: BoNT F light chain protease inhibition | hit rate 0.22% among 360,000 | Multiplex microsphere protease cleavage assay, flow cytometry | AID 588497 | inhibition, % at 10 µM; in the data active = inhibition above about 35%, passing the limit was not always enough; inconclusive = no clear call, values can overlap the other calls
# BoNT-A LC inh2: BoNT A light chain protease inhibition. multiplex microsphere protease substrate cleavage, flow cytometry. inhibition, % at 10 µM. hit rate 0.17% among 360,000
# MazEF act: activators of E. coli MazEF toxin-antitoxin RNase. hit rate 0.32% among 350,000. activation, % at 20 µM. FAM/BHQ RNA-DNA oligo cleavage fluorescence, 5 h. P0AE70; in the data active = activation above about 50%
# Autofluor counter: compound fluorescence in toxin protease inhibitor counterscreen. compound autofluorescence counterscreen, microsphere flow cytometry; hits give high values. fluorescence intensity (test concentration not listed). hit rate 3.1% among 360,000; in the data active = fluorescence intensity above about 16000; inconclusive = no clear call, values can overlap the other calls
# Hits are given with their value; – = inactive; ? = inconclusive; · = no result shown. Cut-off read from the data, not from the text of the source, unless noted: active = inhibition above about 30%; inconclusive = no clear call, values can overlap the other calls; inactive = below that.
SMILES,Anthrax LF inh2,BoNT F protease,BoNT-A LC inh2,MazEF act,Autofluor counter
c1ccc(-c2nc3nc4ccccc4nc3n2CC2CCCO2)cc1 (configuration not stated),–,–,–,–,–
Cc1cc(Br)ccc1NC(=O)CNC(=O)CSc1n[nH]c(N)n1,–,40,–,–,–
COc1ccc(C2Nc3cccc(O)c3C(=O)N2Cc2ccccc2)cc1COc1ccc(NC(C)=O)cc1 (configuration not stated),–,–,–,·,–
O=C(NCc1n[nH]c(=S)n1Cc1ccccc1)c1ccccc1,–,–,–,–,–
CCOC(=O)N1CCC(=NNS(=O)(=O)c2cccc([N+](=O)[O-])c2)CC1,–,–,–,–,22772
Cc1ccc(S(=O)(=O)N2C[C@H]3C(=O)C[C@@H](c4ccccc4)N(S(=O)(=O)c4ccc(Br)cc4)[C@H]3C[C@H]2c2ccccc2)cc1,–,–,–,·,–
Cc1cccc(Nc2nc(N3CCCC3)nc(N3CCCC3)n2)c1,–,–,–,–,22488
O=C(CN1C(=O)c2ccccc2C1=O)NCc1ccncc1,–,–,–,–,20208
COC(=O)CSc1nc2nc(-c3cccs3)cc(C(F)(F)F)c2c(=O)[nH]1,–,–,–,–,–
CCCCSc1nnc(-c2ccc(NC(=O)CCc3ccccc3)cc2)n1C,–,–,–,–,20381
O=C(CC(c1ccco1)S(=O)(=O)c1ccccc1)c1ccc(F)cc1 (configuration not stated),–,–,–,–,22035
CC(C)(C)Nc1nc(C(N)=O)nc(N2CCOCC2)n1,–,–,–,–,24325
Cc1nn(C2CC(O)C(O)C(CO)O2)c(=O)[nH]c1=O (configuration not stated),–,–,–,–,–
COc1ccccc1OCC(=O)Nc1ccccn1,–,–,–,–,22764
CC(=O)Nc1cc(Cl)c(N=Cc2ccc(O)cc2O)cc1Cl,–,–,–,106.2,–
CCCCOc1ccc(OCCCC)c2c1NC1(N2)C(=O)N(C(C)=O)c2ccccc21,–,–,–,105.1,–
Cc1ccc(CNc2nc(C)nc3sc4c(c23)CCC4)cc1,–,–,?,–,17440
Cc1[nH]c2ccccc2c1/C=C(\C#N)C(=O)NC(C)c1ccccc1 (configuration not stated),–,–,–,–,22234
C#CCSc1nc(-c2ccccc2)cc(C(F)(F)F)c1C#N,–,–,–,–,–
C=C1CC(C)OC(c2ccccc2OCC(O)CN2CCCCC2)C1 (configuration not stated),–,–,?,–,21660
O=C(Nc1cccc(Cl)c1)c1ccc(NCC2CCCO2)c([N+](=O)[O-])c1 (configuration not stated),–,–,–,67,–
Cc1ccc(C(C(=O)NC2CCCC2)N(C(=O)c2csnn2)C2CCCC2)o1 (configuration not stated),–,–,?,–,21439
COc1ccccc1S(=O)(=O)N(C)C[C@H]1OCc2cnnn2CCCC(=O)N([C@H](C)CO)C[C@H]1C,–,–,–,–,–
C[C@@H]1CN([C@@H](C)CO)C(=O)c2cc(NC(=O)c3ccccc3)ccc2O[C@@H](C)CCCCO[C@@H]1CN(C)S(=O)(=O)c1ccc(F)cc1,–,–,–,–,–
Cc1ccc(/C(O)=C2\C(=O)C(=O)N(CCN(C)C)C2c2ccccc2F)cc1 (configuration not stated),–,–,?,–,20048
SMILES,Anthrax LF inh2,BoNT F protease,BoNT-A LC inh2,MazEF act,Autofluor counter
Cc1cc(C)c2nc3sc(C(=O)N4CCOCC4)c(N)c3cc2c1,–,–,–,–,–
COc1ccc(CN2CCNC(=O)C2CC(=O)N(C)C2CCOCC2)cc1OC (configuration not stated),–,–,–,–,–
CC(C)OC(=O)CSc1nnc(Cc2ccccc2)n1Cc1ccco1,–,–,–,–,19241
COC(=O)c1cn[nH]c1NC(=S)Nc1ccc(C)cc1Cl,–,–,?,–,23473
COc1ccc(-c2csc(C(NC(C)=O)c3ccccc3)n2)cc1 (configuration not stated),–,–,–,·,–
CCc1nc(N2CCCCC2C)c2oc3ccccc3c2n1 (configuration not stated),–,–,–,–,19411
CC(=NNC(=S)N1CC2CCC(CC2)C1)c1ccncn1,57.2,59.1,–,–,–
Cc1cc(C(=O)CSc2nc3ccc(Cl)cc3[nH]2)c(C)n1C,–,–,–,–,23487
COC(=O)c1ccc(C2SCC(=O)N2Cc2ccccc2)cc1 (configuration not stated),–,–,–,–,–
CCN1/C(=C\c2ccc3cc(C)ccc3[n+]2CC)Sc2cc(C)c(C)cc21,–,–,42.0,82.2,–
COc1ccccc1N1CCN(S(=O)(=O)CCNC(=O)CC2CCCC2)CC1,–,–,–,–,–
COc1cccc(C(=O)N(Cc2ccccc2)Cc2cc3cc4c(cc3[nH]c2=O)OCCO4)c1,–,–,–,–,20933
CC(=NCCCN1CCOCC1)c1c(O)[nH]c(=O)[nH]c1=O,–,–,–,–,20875
CC(C)Cn1cc(C(=O)N2CCN(c3ccccn3)CC2)c2c3ccccc3n(C)c2c1=O,–,–,–,–,16320
Cc1c(CN(C)C(=O)c2ccc(Br)o2)cnn1C,–,–,?,–,19727
O=C(Nc1ncc(Cc2ccccc2)s1)c1cccs1,–,–,–,–,–
Cc1cc(C)cc(NC(=O)N2CCC(c3nc4ccccc4o3)CC2)c1,–,–,–,–,20562
O=C(Nc1cccc(C(=O)O)c1)/C(=C\c1ccccc1)NC(=O)c1ccccc1Cl,–,41.1,–,–,–
CC1=NC(=O)C(N=Nc2cccc(O)c2)N1c1ccccc1 (configuration not stated),–,–,–,–,16879
O=C(NCc1cccnc1)c1cccnc1-c1nc2ccccc2s1,–,–,–,–,22730
CC1(C)C2CCC1(C)C(NC(=O)CCN1CCCCC1)C2 (configuration not stated),–,–,–,–,–
CCCCC[C@@H](C)N1C[C@H](COCc2ccccc2)Oc2cc(N3CC[C@H](O)C3)ccc2S1(=O)=O,–,–,–,·,–
Cc1ccc(NC(=O)CN2C(=O)NC3(CCc4ccccc43)C2=O)cc1 (configuration not stated),–,–,–,–,–
CCCCN1CC(=O)N2[C@H](c3ccc(Cl)cc3)[C@@H]3C(=O)N(CC)C(=O)[C@@H]3[C@]2(C)C1=O,–,–,–,–,–
CCOC(=O)N1CCN(C(=O)COc2ccc(Br)cc2Cl)CC1,–,–,?,–,20543
SMILES,Anthrax LF inh2,BoNT F protease,BoNT-A LC inh2,MazEF act,Autofluor counter
Cc1nnc(SCc2ccc3c(c2)OCO3)s1,–,–,–,–,21079
COc1ccc(CC(=O)NC(C)c2nnc(SCCOc3ccc(OC)cc3)n2C)cc1 (configuration not stated),–,–,–,–,16217
Cc1ccc(-c2n[nH]c(Cc3ccccc3)n2)cc1,–,–,–,–,–
Cn1c(=O)n(CCC(=O)O)c2ccccc21,–,–,–,–,–
COc1ccc(OC)c(N2C(=O)C(Cl)=C(N3CCCCC3)C2=O)c1,–,–,–,–,21020
CCCc1c(-c2ccc(F)cc2F)ncn1Cc1ccccc1OC,–,–,–,·,–
O=C(/C=C/[C@H]1O[C@@H](n2ccc(=O)[nH]c2=O)[C@H](O)[C@@H]1O)NCc1ccc2c(c1)OCO2,–,–,–,·,–
